A selection: hits, their analogues and other compounds. The true share with any hit is near 0.8%.
TRHR agonist – activates the human TRH receptor | P34981 | TRHR cells, calcium flux fluo-8, FDSS agonist mode | activation, % at 2 µM | 360,000 compounds, 0.18% hits | AID 493084; in the data active = activation above about 30%
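Read-out: compound-evoked intracellular calcium rise in TRHR cells, fluo-8 dye, kinetic FDSS fluorescence at 1 s/cycle following a 10-cycle baseline. Cells cultured overnight before dye loading (30 min–1.5 h, RT).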
GRP78 ERSR act – ER stress response induction in glioma | AID 602332 | 420,000 compounds, 0.02% hits | Potency, µM, most hits filed as activators | U87-MG GRP78 promoter luciferase reporter, 16 h; active = well fitted activation curve with a large enough effect; inconclusive = small, poorly fitted or top-dose-only effect; inactive = no such curve, though single readings can be large or run the other way; also: series mostly up to about 76 µM; nearly all actives have a fitted effect of over 35% in size
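Stably transfected U87-MG glioma cells carrying a GRP78-based luciferase sensor; 16 h compound incubation. Luminescence end-point read 10 min after Bright-Glo addition at room temperature.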
TRPML1 blocker – blocks the human TRPML1 channel; Q9GZU1; TRPML1-inducible cells, Ca2+ dye fluorescence, FDSS; stronger effect = lower value; inhibition of EC80 agonist-evoked calcium signal; activity change, negative = inhibition, % (concentration not given with the values); 390,000 compounds, 0.02% hits; in the data active = activity change below about -50%; inconclusive = between about -30% and that limit;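 also: stimulus is agonist 54-4 at its EC80 concentration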
Target sequence (Q9GZU1 whole entry, looked up): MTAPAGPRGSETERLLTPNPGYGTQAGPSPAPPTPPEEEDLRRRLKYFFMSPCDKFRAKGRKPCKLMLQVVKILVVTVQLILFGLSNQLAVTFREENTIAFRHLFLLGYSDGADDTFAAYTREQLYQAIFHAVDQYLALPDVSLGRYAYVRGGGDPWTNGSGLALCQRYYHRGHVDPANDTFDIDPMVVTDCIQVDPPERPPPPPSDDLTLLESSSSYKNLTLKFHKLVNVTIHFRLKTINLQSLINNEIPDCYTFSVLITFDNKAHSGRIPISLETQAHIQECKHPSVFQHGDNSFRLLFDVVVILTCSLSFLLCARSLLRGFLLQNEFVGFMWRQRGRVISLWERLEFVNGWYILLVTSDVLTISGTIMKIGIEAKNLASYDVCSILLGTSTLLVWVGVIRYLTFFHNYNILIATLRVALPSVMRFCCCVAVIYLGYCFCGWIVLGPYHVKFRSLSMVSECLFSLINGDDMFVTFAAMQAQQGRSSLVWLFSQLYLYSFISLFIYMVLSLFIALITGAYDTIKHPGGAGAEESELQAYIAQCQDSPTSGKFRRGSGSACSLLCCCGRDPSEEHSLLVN
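TRPML1-DL cells, Tet-induced overnight (~16 h, 37 °C) at 1,500 cells/well, were loaded with Ca8 no-wash dye plus quencher for 45-90 min at room temperature. Compounds were pinned during FDSS kinetic reading; agonist 54-4 at EC80 (4 uM final) then added.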
TRPML1 ag – human mucolipin-1 channel agonism. Q9GZU1. TRPML1-expressing cells, Ca2+ dye fluorescence, FDSS. activation, % (concentration not given with the values). 410,000 compounds, 0.12% hits; in the data active = activation above about 50%; inconclusive = mostly about 30% to 49%
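Agonist activity was taken from a 110 s kinetic Ca2+ dye read on the FDSS after pinning compounds onto TRPML1-DL cells. The cells were seeded at 1,500/well with Tet inducer, incubated about 16 h, then dye-loaded at room temperature.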
TRHR PAM – allosterically enhances the human TRH receptor | P34981 | TRHR cells, fluo-8 calcium fluorescence, EC20 TRH enhancement | enhancement, % at 2 µM | 360,000 compounds, 0.66% hits; in the data active = enhancement above about 30%
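Enhancer read-out: after compound pinning and an initial kinetic agonist-mode read, an EC20 of TRH (10 nM final) was injected and fluo-8 calcium signal (Ex 480/Em 530) followed at 1 s/cycle for 100 cycles in TRHR-expressing cells.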
A number is an active result; . = inactive; ? = inconclusive; / = no result shown; ! = not confirmed by another sample.

SMILES | TRHR agonist | GRP78 ERSR act | TRPML1 blocker | TRPML1 ag | TRHR PAM
Clc1ccc(-c2nnc3n2CCCS3)cc1 | . | . | . | . | 34.2
CCCCCCc1cc2cc(S(=O)(=O)c3ccc(C)cc3)c(=O)oc2cc1O | . | . | . | . | 47.3
N#C/C(=C\c1cccc(NC(=O)c2ccccc2Cl)c1)C(=O)NCCc1ccccc1 | . | ? | . | . | 34.9
Cc1cccc[n+]1CC(=O)N1c2ccccc2Sc2ccccc21 | . | . | . | . | 31.3
Cc1ccc(NC(=O)c2ccc(-c3cccc(Cl)c3C)o2)cc1 | . | . | . | . | 35.9
CCOC(=O)c1ccc(-c2ccc(/C=C(\C#N)C(=O)Nc3c(C)cccc3Cl)o2)cc1 | . | . | . | . | .
C=CCc1cc(C=O)cc(OC)c1OCc1ccc(Cl)cc1 | . | . | . | . | .
O=C(Nc1ccc(Nc2ccccc2)cc1)c1ccc(Cl)cc1[N+](=O)[O-] | / | . | . | . | /
COc1ccc(N2C(=O)c3cccc4cccc(c34)C2=O)cc1 | . | . | . | . | .
COc1ccccc1-c1ccnc(-n2ncc(C(=O)NCCc3cccnc3)c2C)n1 | / | . | / | / | /
CCOC(=O)C(Cc1ccccc1)C(=O)Nc1cccc(C)c1 (configuration not stated) | . | . | . | . | 31.1
COc1ccc(-n2c(C)cc(/C=C3\SC(=S)N(Cc4ccco4)C3=O)c2C)cc1 | . | . | . | . | .
CC(=O)Nc1ccc(Sc2ncccc2C(=O)Nc2ccc(OC(F)(F)F)cc2)cn1 | . | . | . | 51.9 | .
COc1ccc(C)cc1NC(=O)c1cc(S(=O)(=O)NCCC2=CCCCC2)ccc1F | . | . | . | . | .
CC1CN(CC(=O)N2CCN(Cc3nccn3C)CC2)Cc2cc(Cl)ccc2O1 (configuration not stated) | / | . | / | / | /
CCN(CC)c1ccc2cc(S(=O)(=O)c3ccc(Cl)cc3)c(=O)oc2c1 | 109.8 | . | . | . | .
CCOc1ccc(N(C)S(=O)(=O)c2ccc3[nH]cc(C(=O)NCc4ccccc4)c(=O)c3c2)cc1 | . | . | ? | . | 37.4
COCc1c(C(=O)N2CCN(C3CCCC3)CC2)cnn1-c1ncc2c(n1)-c1ccccc1CCC2 | / | . | / | / | /
CCCCCCc1cc2cc(-c3nnc(-c4cccc(Cl)c4)o3)c(=O)oc2cc1O | 72.2 | . | . | . | .
COc1ccc(Cl)cc1NC(=O)CN(C)C(=O)c1ccc(N2CCCCC2)c([N+](=O)[O-])c1 | . | . | . | 61.4 | .
Cc1c(C(=O)Nc2ccc3nc(N4CCOCC4)sc3c2)oc2ccccc12 | . | . | . | 54.7 | .
CC(C)c1ccc(OC(=O)c2cccc(S(=O)(=O)N3CCN(C)CC3)c2)cc1 | . | . | . | . | .
O=C(c1ccccc1C(F)(F)F)N1CCOc2c(cc(-c3nc4ccccc4s3)cc2OC2CCOC2)C1 (configuration not stated) | / | . | / | / | /
Cc1ncc2c(c1CNS(=O)(=O)N(C)C)CCN(C(=O)c1c(F)cccc1F)C2 | / | . | / | / | /
Cc1c(C(=O)NCC2COCCO2)cnn1-c1ncc2c(n1)-c1ccccc1CC2 (configuration not stated) | / | . | / | / | /
SMILES | TRHR agonist | GRP78 ERSR act | TRPML1 blocker | TRPML1 ag | TRHR PAM
COc1ccc(/C=C(/C(=O)c2ccc(Cl)cc2Cl)n2cncn2)cc1 | . | . | . | . | .
COc1ccccc1CN1C2CCCC1CC(NC(=O)/C=C/c1ccccc1)C2 (configuration not stated) | . | . | . | . | 32.3
O=C1c2ccccc2C(O)N1c1ccc(Cl)cc1 (configuration not stated) | . | . | . | . | .
COC(=O)c1ccc(CN(c2ccccc2Cl)S(C)(=O)=O)cc1 | . | . | . | . | .
Clc1cccc(Cl)c1CNc1ccc(N2CCCC2)cc1 | . | . | . | . | 31.0
COc1ccc(-c2nnc3sc(CN4C(=O)c5ccccc5C4=O)nn23)cc1 | . | . | . | . | 35.7
COc1ccccc1OCC(=O)Nc1ccc(S(=O)(=O)N2CCOCC2)cc1 | . | . | . | . | .
CSC1=NC2C(N1)N(C)C(=O)N2C (configuration not stated) | . | . | . | . | 38.6
COCCCNC(=O)/C(C#N)=C/c1cccc(NC(=O)c2ccccc2Cl)c1 | . | . | . | . | .
Cc1cc(NS(=O)(=O)c2ccc(NS(=O)(=O)c3ccc(Br)cc3)cc2)no1 | . | . | . | . | 33.4
Cc1nn(C)cc1CN1CCOc2ccc(C(C)(O)COc3ccccc3)cc2C1 (configuration not stated) | / | . | / | / | /
COCCN(C)C(=O)c1cnn(-c2nccc(-c3cc(C)sc3C)n2)c1C | / | . | / | / | /
COC(=O)C1CCCCN1Cc1ccc2c(c1)CN(C(=O)c1ccc(C)s1)CCO2 (configuration not stated) | / | . | / | / | /
COc1ccc2nc(NC(=O)c3cc(=O)c4ccccc4o3)sc2c1 | . | . | . | . | 39.8
COCCn1c(SCC(=O)N2CCCC2)nnc1C(C)C | . | . | . | . | .
Cn1c(=O)c2[nH]c(N3CCCCC3)nc2n(C)c1=O | . | . | . | 60.1 | .
O=C(c1cc(-c2ccccc2)on1)N1CCOc2ccc(CN3CCN(c4ccccn4)CC3)cc2C1 | / | . | / | / | /
CCN(CC)c1ccc2cc(-c3nc(-c4ccc(Cl)cc4Cl)cs3)c(=O)oc2c1 | . | . | . | . | .
Cc1nonc1C(=O)N/N=C/c1ccc(O)c(O)c1 | . | 35.5µM | . | . | .
CCN1CCN(c2c(/C=C3\SC(=S)N(Cc4ccco4)C3=O)c(C)c(C#N)c(=O)n2C)CC1 | . | . | . | ? | 32.2
COc1cccc(N(CC(=O)Nc2cccc(C(C)=O)c2)S(C)(=O)=O)c1 | . | . | . | . | .
COCC1=C(C(=O)OC(C)OC(=O)OC(C)C)N2C(=O)C(NC(=O)/C(=N/OC)c3csc(N)n3)[C@H]2SC1 (some centres not stated) | / | . | / | / | /
COc1cc(OC)c(-c2nc3cnccc3n2C)cc1OC | . | . | . | . | .
O=C(NC1=NCCS1)c1cccc(S(=O)(=O)N2CCOCC2)c1 | . | . | . | . | 31.7
Cn1c(C(c2cc3ccccc3n2C)c2cc3ccccc3n2C)cc2ccccc21 | / | . | / | . | /
COC(=O)c1ccc(Cl)cc1N(Cc1c(F)cccc1Cl)S(C)(=O)=O | . | . | . | 107.9 | .
Cc1cccc(NC(=O)CCN2CC(C)OC(C)C2)c1 (configuration not stated) | . | . | . | . | 35.5
CC(NC(=O)[C@H](Cc1c[nH]c2ccccc12)NC(=O)[C@@H]1Cc2ccccc2CN1)c1ccccc1 (some centres not stated) | . | . | . | . | 30.2

Bioassay records from PubChem BioAssay.
